D2 ag-1 = agonists of human D2 dopamine receptor (beta-arrestin); AID 624465; activation, % (concentration not given with the values); DiscoveRx PathHunter D2 beta-arrestin, luminescence, 90 min; 100% = 57 uM dopamine signal; actives 0.084% (n = 360,000); in the data active = activation above about 40%; inconclusive = between about 15% and that limit
Target sequence (P14416 whole entry, looked up): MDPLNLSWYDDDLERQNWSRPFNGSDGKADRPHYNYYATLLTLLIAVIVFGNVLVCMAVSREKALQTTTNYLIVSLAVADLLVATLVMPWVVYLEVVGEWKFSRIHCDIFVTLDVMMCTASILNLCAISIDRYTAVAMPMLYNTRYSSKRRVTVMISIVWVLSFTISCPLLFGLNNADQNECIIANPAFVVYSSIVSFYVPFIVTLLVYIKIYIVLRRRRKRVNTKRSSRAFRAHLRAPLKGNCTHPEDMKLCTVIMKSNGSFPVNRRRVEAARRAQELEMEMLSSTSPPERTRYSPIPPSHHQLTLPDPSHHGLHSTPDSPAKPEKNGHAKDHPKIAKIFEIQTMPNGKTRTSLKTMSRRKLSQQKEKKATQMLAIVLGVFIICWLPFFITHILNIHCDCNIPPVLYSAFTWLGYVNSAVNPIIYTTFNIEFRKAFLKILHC
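DiscoveRx PathHunter D2 beta-arrestin cells (2,100/well) attached overnight, then compound-stimulated 90 min at 37 C in HBSS/10 mM HEPES/0.1% Tween-20 buffer; beta-galactosidase complementation read by luminescence after 1 h at ambient temperature. Dopamine 57 uM final (EC100) as control.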
D2 ag-2 = agonists of human D2 dopamine receptor; P14416; HEK293 T-REx D2 cells, calcium flux agonist mode; activation, % at 2 µM; actives 0.53% (n = 340,000); AID 485358;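 active = activation over 3 SD above normal in the single-dose calcium agonist read, cut at about 30% in these data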; note: 0% is about no effect
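Agonism is scored from calcium flux in a force-coupled, inducible HEK293 cell line expressing D2, read kinetically for 180 s after compound addition against dopamine controls.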
D2 PAM-1 = D2 dopamine receptor (human) potentiation; P14416; actives 0.34% (n = 340,000); potentiation, % at 10 µM; HEK293 T-REx D2, calcium flux, EC20 dopamine potentiation;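 active = potentiation over 3 SD above the plate norm, cut at about 30% in these data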; note: 0% is about no effect
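Cells plated with tetracycline inducer and held overnight at 30 C; calcium dye loaded 30–90 min at room temperature; baseline taken, compound added and read 180 s; EC20 dopamine then added and read 180 s.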
D2 antag = D2 dopamine receptor (human) antagonism; HEK293 TREx D2 cells, calcium flux, dopamine EC80; inhibition, % at 10 µM; actives 2% (n = 340,000); in the data active = inhibition above about 30%; inactive = below that, where a call was filed; note: 0% is about no effect
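Overnight-induced (tetracycline, 30 C) HEK293 T-REx cells carrying force-coupled D2 receive a no-wash calcium dye, then compound, then EC80 dopamine at 180 s; signals are read kinetically throughout.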
D2 PAM-2 = human D2 receptor positive allosteric modulation. DiscoveRx D2 beta-arrestin cells, luminescence, 90 min; 100% = 57 uM dopamine signal. actives 0.23% (n = 360,000). potentiation, % (test concentration not listed); in the data active = potentiation above about 50%; inconclusive = mostly about 30% to 49%
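D2 cells co-treated with compound plus 50 nM dopamine (EC20) for 90 min at 37 deg C to detect potentiation. Beta-arrestin recruitment was read as enzyme-fragment luminescence after 1 h at ambient temperature. Full response was set by 57 uM dopamine.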
An asterisk follows results filed as active. The list is not random: actives were taken first. Their share in the collection is about 2.4%.

For Cc1ccc2c(C)c(C(=O)Nc3c(C)n(C)n(-c4ccccc4)c3=O)oc2c1C the results were D2 ag-1 44.9*, D2 ag-2 14.1, D2 PAM-1 6.6, D2 antag -7.4 and D2 PAM-2 25.6.
Screening CCc1nnc(NC(=O)c2ccc(-c3ccc(Cl)cc3)o2)s1 returned D2 ag-1 -0.1, D2 ag-2 0.0, D2 PAM-1 1.8, D2 antag -4.4 and D2 PAM-2 -23.2.
`Cc1c(NC(=O)c2cccnc2Cl)c(=O)n(-c2ccccc2)n1C` gave D2 ag-1 -4.8, D2 ag-2 0.3, D2 PAM-1 -7.6, D2 antag 35.9* and D2 PAM-2 -5.6.
`COc1ccc(Cl)cc1NC(=O)CN(c1cccc(C)c1C)S(C)(=O)=O` gave D2 ag-2 5.1 and D2 PAM-1 -5.0.
`COc1cccc2[nH]c(C(=O)NCc3ccccc3)cc12` gave D2 ag-1 -2.0, D2 ag-2 -1.7, D2 PAM-1 -28.0, D2 antag 41.7* and D2 PAM-2 -13.0.
For COc1cc(OC)cc(C(=O)N/N=C/c2ccc(OC)c(COc3ccc(F)cc3)c2)c1 the results were D2 ag-1 4.3, D2 ag-2 0.8, D2 PAM-1 -14.2, D2 antag 34.2* and D2 PAM-2 -2.6.
`O=C1NCCN1c1ncc([N+](=O)[O-])s1` gave D2 ag-1 4.2, D2 ag-2 59.1*, D2 PAM-1 -9.9, D2 antag 54.0* and D2 PAM-2 15.4.
Cn1nccc1C(=O)NC1CCN(Cc2ccccc2)CC1 was read as D2 ag-1 3.4, D2 ag-2 -0.3, D2 PAM-1 -19.3, D2 antag 54.8* and D2 PAM-2 -24.7.
For CSC1=NSC2=NC(=O)/C(=C\c3cccs3)C(=N)N12 the results were D2 ag-1 -3.8, D2 ag-2 0.1, D2 PAM-1 -5.2, D2 antag 3.9 and D2 PAM-2 1.0.
COC(=O)c1c(NC(=O)c2ccco2)sc2c1CCC2 was read as D2 ag-1 -6.4, D2 ag-2 -3.0, D2 PAM-1 30.3*, D2 antag 1.9 and D2 PAM-2 5.4.
Cc1ccc(CSCC(=O)N2CCCC2)cc1 was read as D2 ag-1 -4.6, D2 ag-2 1.4, D2 PAM-1 5.3, D2 antag 32.8* and D2 PAM-2 -1.8.
For COCCCNC(=O)c1cc2c(=O)oc3ccc(C)cc3c2s1 the results were D2 ag-2 -0.3 and D2 PAM-1 13.8.
Screening c1ccc(CCNc2cnccn2)cc1 returned D2 ag-1 7.2, D2 ag-2 1.4, D2 PAM-1 -12.3, D2 antag 37.7* and D2 PAM-2 -10.9.
`O=c1c2oc3ccccc3c2n(Cc2cccc(C(F)(F)F)c2)c(=O)n1Cc1ccc2c(c1)OCO2` gave D2 ag-2 3.5 and D2 PAM-1 1.4.
Screening O=C(Cc1ccccc1)NC1CCN(Cc2ccccc2)CC1 returned D2 ag-1 -12.3, D2 ag-2 1.2, D2 PAM-1 -26.9, D2 antag 36.4* and D2 PAM-2 -20.1.
Screening COc1ccc(/C=C/C(=O)O)cc1COc1cccc(C)c1 returned D2 ag-1 2.0, D2 ag-2 0.1, D2 PAM-1 -19.3, D2 antag 40.3* and D2 PAM-2 -8.8.
For O=C(NCc1ccco1)c1cccc2c1C(=O)N(C1CCCCC1)C2 the results were D2 ag-1 -5.4, D2 ag-2 0.2, D2 PAM-1 35.3*, D2 antag -18.3 and D2 PAM-2 -13.8.
`C[N+](C)(C)CCN(Cc1ccc(Cl)cc1)c1ccccn1` gave D2 ag-1 -1.0, D2 ag-2 -0.1, D2 PAM-1 5.6, D2 antag 9.3 and D2 PAM-2 -3.5.
For CCc1cccc(N=c2c([N+](=O)[O-])nn(-c3ccc4c(c3)OCCO4)n2O)c1 the results were D2 ag-1 inconclusive, D2 ag-2 -2.1, D2 PAM-1 -0.1, D2 antag 6.6 and D2 PAM-2 inconclusive.
`Cc1nnc(SC(C)C(=O)Nc2ccc3ccccc3c2)[nH]c1=O` (stereo unspecified) gave D2 ag-1 -0.1, D2 ag-2 -3.1, D2 antag -8.4 and D2 PAM-2 1.7.
Screening CC(=O)C1=C(c2ccc(Br)cc2)N(C(C)=O)n2c(nnc2C2CCCCC2)S1 returned D2 PAM-1 -3.7.
For COP(=O)(/C=C/c1ccccc1)C(O)c1ccc(F)cc1 (stereo unspecified) the results were D2 ag-1 0.7, D2 ag-2 0.9, D2 PAM-1 2.6, D2 antag 44.9* and D2 PAM-2 -7.8.
Cc1ccccc1C(=O)NC1CC2CCC(C1)N2Cc1ccccc1 (stereo unspecified) was read as D2 ag-1 -5.2, D2 ag-2 0.3, D2 PAM-1 -23.8, D2 antag 71.7* and D2 PAM-2 -1.3.
Screening O=C(CSC1=NS(=O)(=O)c2cc(F)ccc2N1)NCCc1ccccc1 returned D2 ag-1 -4.9, D2 ag-2 36.0*, D2 PAM-1 -5.7, D2 antag 23.8 and D2 PAM-2 -19.3.
COc1cccc2cc(C(=O)CC3(O)C(=O)N(Cc4ccccc4)c4ccccc43)c(=O)oc12 (stereo unspecified) was read as D2 ag-1 -2.2, D2 ag-2 0.1, D2 PAM-1 40.1*, D2 antag 5.0 and D2 PAM-2 -1.0.
CC(=O)N1CCc2nc3sc(C(=O)Nc4ccc(Cl)cc4F)c(N)c3c(C(F)(F)F)c2C1 was read as D2 ag-2 0.7 and D2 PAM-1 12.9.
Screening CNC(=O)C1CCC(Cn2c(=O)c3sccc3n(Cc3ccccc3)c2=O)CC1 (stereo unspecified) returned D2 ag-2 -1.1 and D2 PAM-1 8.5.
c1ccc2sc(-c3ccc4c(c3)OCO4)nc2c1 was read as D2 ag-1 0.5, D2 ag-2 -0.5, D2 PAM-1 31.1*, D2 antag 11.3 and D2 PAM-2 -12.5.
For COc1ccc(-c2nc(NC(=O)c3ccco3)sc2C)cc1 the results were D2 ag-1 -0.9 and D2 PAM-2 -3.2.
Screening O=C(NN1C(=O)/C(=C/c2cc([N+](=O)[O-])ccc2O)SC1=S)c1ccccc1O returned D2 ag-2 0.8, D2 PAM-1 -9.4 and D2 antag -2.0.

Assay outcomes: PubChem BioAssay, National Center for Advancing Translational Sciences (NCATS)
